The text below walks through data of PubChem BioAssay (NCATS).

Test [1] can be described thus: qHTS Assay for Identifying Gametocytocidal Compounds (AID 743244; active = well fitted curve in the direction sought with a large enough effect; an effect the other way counts as inactive or inconclusive;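 note: % is set by controls: 0 for no effect and ±100 for the full control effect; actives lower the fluorescent signal which means gametocytes are killed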). The conditions noted are these: P. falciparum 3D7 stage III-V gametocytes, alamarBlue, 72 h; max response: stronger effect = lower value. The essentials: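 Fluorescence at Ex 525/Em 598 nm, recorded 24 h after alamarBlue addition, reports residual metabolic activity of 3D7 gametocytes (stages III–V) following 72 h compound exposure at 37 °C, 5% CO2.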
In general terms: Quantitative high-throughput screening tests each substance at several concentrations.

The nature of test [2]: qHTS profiling for inhibitors of Plasmodium falciparum (DD2) proliferation (AID 743323). The conditions noted are these: lower = more inhibition; at 28.7 µM (top of the series) unless noted. The essentials: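 SYBR Green fluorescence (ex 485, em 535 nm) of lysed cultures gives parasite DNA content; wells normalized to artemisinin (0.29 uM) and DMSO controls. Infected red cells: 0.3% parasitemia, 2.5% hematocrit, 72 h, 37 C.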

Test [3] in a line: qHTS profiling for inhibitors of Plasmodium falciparum (HB3) proliferation (AID 743324; active = well fitted curve in the direction sought with a large enough effect; an effect the other way counts as inactive or inconclusive;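 note: 100% = DMSO vehicle wells and 0% = artemisinin-treated control wells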). The conditions noted are these: Plasmodium falciparum HB3 blood-stage proliferation; at 28.7 µM (top of the series) unless noted. The essentials: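 P. falciparum HB3 grown in erythrocytes (0.3% parasitemia, 2.5% hematocrit final) with compound for 72 h at 37 C, 5% CO2. Parasite DNA detected by SYBR Green after saponin/triton lysis overnight; normalized to 0.29 uM artemisinin and DMSO.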

The nature of test [4]: qHTS profiling of the MIPE4 collection as inhibitors of Plasmodium falciparum (3D7) proliferation (AID 743344).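 Note: scaled between DMSO vehicle wells and 0.29 µM artemisinin as full inhibition.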 The conditions noted are these: P. falciparum 3D7 in erythrocytes, SYBR Green DNA fluorescence, 72 h; at 28.5 µM (top of the series) unless noted. The essentials: (§1)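 Erythrocytes infected with P. falciparum (0.3% parasitemia, 2.5% hematocrit) incubated with compounds 72 h at 37 C, 5% CO2. Lysis with saponin/Triton buffer containing SYBR Green I, overnight at room temperature in the dark; DNA fluorescence (485/535 nm) normalised to 0.29 uM artemisinin and DMSO.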

Test [5] is described as follows: qHTS profiling of the MIPE4 collection as inhibitors of Plasmodium falciparum (DD2) proliferation (Rep 2) (AID 743346). The conditions noted are these: P. falciparum Dd2 in erythrocytes, SYBR Green DNA, 72 h; at 28.5 µM (top of the series) unless noted. The essentials:
as §1

Test [6] can be described thus: qHTS profiling of the MIPE4 collection as inhibitors of Plasmodium falciparum (HB3) proliferation (AID 743347).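 Note: plate controls were DMSO vehicle wells for no effect and artemisinin wells for full effect.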 The conditions noted are these: P. falciparum HB3 in erythrocytes, SYBR Green DNA, 72 h; at 28.5 µM (top of the series) unless noted. The essentials: as §1
The nature of test [7]: High-throughput drug toxicity screening in the BPDCN cell line Gen2.2 (AID 1224824).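 Note: cells exposed to compounds for 48 h before reading.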 The conditions noted are these: Gen2.2 BPDCN cells; at 45.8 µM (top of the series) unless noted. The essentials:
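CellTiter-Glo luminescence after 48 h compound exposure of Gen2.2 cells; percent activity set with DMSO as 100% and bortezomib (9.2 uM final) as 0%. Cells seeded at 500 per well, RPMI + 10% FBS, 37 °C.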

Test [8] is described as follows: qHTS assay for cell viability of HEK293 cells (AID 743288; active = well fitted curve in the direction sought with a large enough effect; an effect the other way counts as inactive or inconclusive; note: % is set by controls: 0 for no effect and ±100 for the full control effect; nearly all actives have a fitted effect of over 50% in size). The conditions noted are these: ATP luminescence (CellTiter-Glo), 18 h; max response: stronger effect = lower value. The essentials: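 Environmental chemicals tested in qHTS format against parental HEK293 cells; 18 h treatment, 37 C; read-out ATP luminescence (CellTiter-Glo), 30 min RT development.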
Test [9] is described as follows: qHTS assay for cell viability of the p53RE-bla HCT-116 cell line (AID 743292; active = well fitted curve in the direction sought with a large enough effect; an effect the other way counts as inactive or inconclusive; note: % is set by controls: 0 for no effect and ±100 for the full control effect; nearly all actives have a fitted effect of over 55% in size). The essentials: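 Readout: CellTiter-Glo luminescence after 30 min RT. Treatment: compounds in DMSO, 16 h, 37 C. Cells: CellSensor p53RE-bla HCT-116, 4,000/well, preincubated 5 h.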
A short description of test [10]: qHTS profiling of the MIPE4 collection as inhibitors of Plasmodium falciparum (DD2) proliferation (AID 743345). The conditions noted are these: P. falciparum Dd2 in erythrocytes, SYBR Green DNA, 72 h; at 28.5 µM (top of the series) unless noted. The essentials:
as §1

Each structure is given as a SMILES string. Where “and” joins values, the source holds several entries; their conditions need not be identical. Equal values may be shown once. Records with an inconclusive call do not appear. Calls of active or inactive are those of the source. Unless noted, the rule behind the calls is not given here.

Turning to `Cc1cccc(-c2[nH]ncc2-c2ccc3ncccc3n2)n1`, the max response in test [1] was -4.01% (inactive). The activity, percent of control in test [2] is 107% [at 57.5 µM]. Also, in [3], the remaining proliferation (% of control), lower = more inhibition is 89.3% [at 57.5 µM]. This compound had a parasite growth, % of DMSO control in test [4] of 74.7%. In addition, in [5], the parasite growth, % of control (lower = inhibition) was 81.1%. The growth, % of control in [6] was determined as 52.8%. Also, in test [7], the cell viability, % of control (lower = more cytotoxic) worked out at 759%.

For the compound `COc1cc(OC)c(C(=O)CCCN2CCCC2)c(OC)c1`, the max response is 4.14% (inactive) in test [1] and -5.06% (inactive) in test [8]. Also, the Potency entry in test [9] is “inactive”. This compound also gave a parasite growth, % of DMSO control in [4] of 90.8%. For the same compound, the parasite growth, % of control (lower = inhibition) in test [5] came to 38.2%. The compound also came in with a growth, % of control in [6] of 75.7%. The cell viability, % of control (lower = more cytotoxic) in test [7] was 165%.

`O=c1c(O)c(-c2ccc(O)cc2O)oc2cc(O)cc(O)c12`: the max response in [1] is 11.7% (inactive); in test [8] it was -9.35% (inactive). For the same compound, the Potency entry in [9] is “inactive”. In [4], this compound had a parasite growth, % of DMSO control of 80.8%. In [10], the parasite growth remaining, % of DMSO control (lower = more inhibition) turned out to be 71%. In test [5], the parasite growth, % of control (lower = inhibition) came out at 111%. In test [6], this compound had a growth, % of control of 99.8%. Also, in [7], the cell viability, % of control (lower = more cytotoxic) is 74.1%.

For the compound `Cc1c(OCC(F)(F)F)ccnc1CS(=O)c1nc2ccccc2[nH]1` (configuration not stated), the cell viability, % of control (lower = more cytotoxic) in test [7] was determined as 595%.

As for `C[C@@H](c1ncncc1F)[C@](O)(Cn1cncn1)c1ccc(F)cc1F`, the cell viability, % of control (lower = more cytotoxic) in [7] is 56.5%.

On to `S=c1nc[nH]c2nc[nH]c12`, for which the max response in test [1] was 21.9% (inactive) and -4.09% (inactive). Moreover, the activity, percent of control in test [2] was determined as 88.8% [at 57.5 µM]. In addition, the parasite growth, % of DMSO control in test [4] stood at 68.3%. The parasite growth remaining, % of DMSO control (lower = more inhibition) in [10] was 96%. Besides, the parasite growth, % of control (lower = inhibition) in [5] was 6.58%. In addition, the cell viability, % of control (lower = more cytotoxic) in test [7] is 203%.

On to `CC(C)c1ccc2c(c1)c(SC(C)(C)C)c(CC(C)(C)C(=O)O)n2Cc1ccc(Cl)cc1`, for which the max response in test [1] was 14.3% (inactive) and 21.6% (inactive). Further, the activity, percent of control in test [2] was 27.3%. Moreover, in test [3], the remaining proliferation (% of control), lower = more inhibition worked out at 22.8%. In test [4], this compound yielded a parasite growth, % of DMSO control of 21.7%. The parasite growth remaining, % of DMSO control (lower = more inhibition) in [10] worked out at 42.3%. Besides, in test [5], the parasite growth, % of control (lower = inhibition) worked out at 22%. In addition, in test [6], the growth, % of control was 11.8%. Moreover, the cell viability, % of control (lower = more cytotoxic) in test [7] was found to be 111%.

In the case of `CCOC(=O)C1=C[C@@H](OC(CC)CC)[C@H](NC(C)=O)[C@@H](N)C1`, the max response in [1] is -3.59% (inactive). Moreover, in [7], the cell viability, % of control (lower = more cytotoxic) turned out to be 152%.

Turning to `Cc1ccc(Nc2nccc(N(C)c3ccc4c(C)n(C)nc4c3)n2)cc1S(N)(=O)=O`, in [1], the max response is 45.8% (inactive). For the same compound, the cell viability, % of control (lower = more cytotoxic) in test [7] is 355%.

For `C[C@@H](N)C1CCC(C(=O)Nc2ccncc2)CC1` (some centres not stated), the max response in [1] is -0.932% (inactive) and 18% (inactive). Also, the activity, percent of control in test [2] is 103%. Moreover, in test [3], the remaining proliferation (% of control), lower = more inhibition is 94.3%. In [4], this compound gave a parasite growth, % of DMSO control of 85.6%. Further, the parasite growth remaining, % of DMSO control (lower = more inhibition) in test [10] was 91.5%. In [5], the parasite growth, % of control (lower = inhibition) stood at 78.9%. The compound further gave a growth, % of control in [6] of 72.6%. The cell viability, % of control (lower = more cytotoxic) in test [7] was 84.4%.

For `CN1C(C(=O)Nc2ccccn2)=C(O)c2sccc2S1(=O)=O`, the max response in test [1] is 15.1% (inactive). Moreover, the cell viability, % of control (lower = more cytotoxic) in [7] was 40.6%.

On to `CC1(C)NC(=O)N(c2ccc([N+](=O)[O-])c(C(F)(F)F)c2)C1=O`, for which the max response in test [1] is 12.7% (inactive) and -11.2% (inactive); in test [8] it was -18.9% (inactive). Further, the Potency entry in test [9] is “inactive”. In test [4], this compound yielded a parasite growth, % of DMSO control of 83.6%. The parasite growth remaining, % of DMSO control (lower = more inhibition) in [10] stood at 106%. For the same compound, the parasite growth, % of control (lower = inhibition) in test [5] was determined as 86.1%. The growth, % of control in test [6] amounted to 91%. Also, in test [7], the cell viability, % of control (lower = more cytotoxic) worked out at 204%.

`CCOC(=O)C(C)Oc1cccc2c(=O)n(CC(=O)Nc3ccc4c(c3)OCCO4)ccc12` (configuration not stated): the max response in test [1] is 9.26% (inactive). Also, in test [2], the activity, percent of control is 97.4%. The remaining proliferation (% of control), lower = more inhibition in [3] came to 104%. The parasite growth, % of DMSO control in [4] is 72.1%. Further, the parasite growth, % of control (lower = inhibition) in test [5] came out at 81.6%. This compound displayed a growth, % of control in test [6] of 96%. In addition, in test [7], the cell viability, % of control (lower = more cytotoxic) stood at 102%.

`NS(=O)(=O)c1cc(C(=O)O)c(NCc2ccco2)cc1Cl`: the max response in test [1] was 3.33% (inactive); in test [8], 5.51% (inactive) and -8.33% (inactive). Further, in test [9], the Potency entry is “inactive”. Moreover, the parasite growth, % of DMSO control in test [4] was determined as 58.2%. The cell viability, % of control (lower = more cytotoxic) in test [7] is 75.9%.
